This is an account of results in ChEMBL document CHEMBL1157539, “Thousands of chemical starting points for antimalarial lead identification” (Nature, 2010).

Molecules are shown by their SMILES.

Format in all cases: functional
For test [1], the system named is Plasmodium falciparum. The test is described as follows: GSK_TCMDC: Inhibition of Plasmodium falciparum 3D7 in whole red blood cells, using parasite LDH activity as an index of growth. Test compounds present at 2uM.
In test [2] the test system is Plasmodium falciparum. The test is described as follows: GSK_TCMDC: Inhibition of Plasmodium falciparum Dd2 in whole red blood cells, using parasite LDH activity as an index of growth. Test compounds present at 2uM.
The test system of a further test is HepG2. The test is described as follows: GSK_TCMDC: Percent inhibition of human HepG2 cell line. Test compounds present at 10uM.

Usually Inhibition stands for the relative decrease from the control value, in per cent. In the case of `COc1cc2nc(N3CCC(CCCC4CCNCC4)CC3)nc(NCc3ccccn3)c2cc1OC.O=C(O)C(F)(F)F`, the Inhibition in the test on Plasmodium falciparum [1] is 100%; in the test on Plasmodium falciparum [2], 6%; in the test on HepG2, 2%.
For the molecule `O=C(O)C(F)(F)F.O=C1OC2(CN1CC1CCN(Cc3ccc(O)cc3Cl)C1)c1ccccc1-c1ccccc12` (centres undefined), the Inhibition with Plasmodium falciparum [1] stood at 84%; in the test on Plasmodium falciparum [2], 84%; with HepG2, 16%.
On to `CC(C)Cn1cc(C2CCN(CCN3CCC(CNC(=O)c4ccc(NC(=O)c5cc(Cl)cc(Cl)c5)cc4)CC3)CC2)c2ccccc21`, for which the Inhibition with Plasmodium falciparum [1] is on record as 91%; in the test with Plasmodium falciparum [2], 96%; with HepG2, 53%.
Turning to `CCNCc1ccc(-c2cccc(-c3nc4ccccc4[nH]3)c2)cc1.O=C(O)C(F)(F)F`, the Inhibition in the test with Plasmodium falciparum [1] is 100%; with Plasmodium falciparum [2], 18%; in the test on HepG2, 26%.
The matching figures for `COCCCn1c(=N)c(C(=O)NCCc2ccc(OC)cc2)cc2c(=O)n3cccc(C)c3nc21`: 95%, 33% and 18%.
For `CC(C)CCNc1nc(NCc2ccccc2)c2cc(O)ccc2n1`, the Inhibition is given as 100% with Plasmodium falciparum [1], 92% with Plasmodium falciparum [2] and 25% with HepG2.
For the molecule `O=[N+]([O-])c1ccc(C=NNc2nc(Nc3ccccc3)nc(Nc3ccccc3)n2)o1`, the values for the Inhibition in the test with Plasmodium falciparum [1], in the test on Plasmodium falciparum [2] and in the test with HepG2 were 94%, 61% and 5%, respectively.
On to `O=C(NC1CCCC1)c1cc2c(=O)n3ccccc3nc2[nH]/c1=N/CCc1ccccc1`, for which the Inhibition with Plasmodium falciparum [1] came out at 100%; in the test with Plasmodium falciparum [2], 61%; in the test with HepG2, 19%.
Take `Cc1nc(-c2ccc(C(F)(F)F)cn2)sc1C(=O)N1CCc2cc3nccc(N4CCN5CCC[C@H]5C4)c3cc21.Cl`: the Inhibition in the test with Plasmodium falciparum [1] stood at 100%; with Plasmodium falciparum [2], 72%; in the test on HepG2, 5%.
In the same order, the values of `CC(C)c1sc(-c2ccc(C(C)(C)C)cc2)nc1C(=O)NCCCN1CCCC1=O` are 96%, 92% and 0%.
The matching figures for `CNC(=O)Cc1ccc(C(=O)Nc2cccc(-c3cccc(-c4nc5cc(C(F)(F)F)ccc5[nH]4)c3)c2)cc1`: 95%, 37% and 40%.
In the same order, the values of `Cc1cccc(C)c1N1CCN(C2CCC(NC(=O)/C=C/c3ccccc3)CC2)CC1` (centres undefined) are 83%, 34% and 38%.
With `COCCCNC(=O)c1ccc(O)c(-c2cc(Cl)cc(Cl)c2)c1`, the Inhibition in the test with Plasmodium falciparum [1] is reported as 94%; with Plasmodium falciparum [2], 34%; in the test with HepG2 it was 22%.
In the same order, the values of `CC(C)Oc1cc(-c2ccc(S(C)(=O)=O)cc2)nc(N(Cc2cccc(F)c2F)Cc2cccc(F)c2F)n1` are 100%, 99% and 10%.
On to `Cn1cnc(CCNC(=O)c2cccc(-c3cccc(-c4nc5cc(C(F)(F)F)ccc5[nH]4)c3)c2)c1`, for which the Inhibition in the test with Plasmodium falciparum [1] was determined as 100%; in the test with Plasmodium falciparum [2], 45%; in the test with HepG2, 37%.
In the same order, the values of `O=C(Nc1cccc(-c2ccc(-c3nc4ccccc4[nH]3)cc2)c1)Nc1ccc(F)c(F)c1F` are 100%, 38% and 45%.
With `Cc1cc(-c2ccc3c(c2)CCN(CCC2CCC(NC(=O)/C=C/c4ccc(F)cc4)CC2)CC3)on1.Cl` (centres undefined), the values for the Inhibition in the test on Plasmodium falciparum [1], in the test on Plasmodium falciparum [2] and in the test on HepG2 were 98%, 47% and 29%, respectively.
In the case of `O=C(Nc1ccc2c(c1)OCO2)NC1CCN(c2ccnc(Nc3ccc(F)cc3)n2)C1` (centres undefined), the Inhibition with Plasmodium falciparum [1] worked out at 100%; with Plasmodium falciparum [2], 89%; in the test with HepG2, 5%.
In the same order, the values of `CCOc1ccc2[nH]c(C)cc(=NN=Cc3cccc(F)c3)c2c1` are 100%, 23% and 0%.
Consider `Fc1ccc2[nH]c(-c3ccc(-c4ccc(CN5CCCCC5)cc4)cc3)nc2c1.O=C(O)C(F)(F)F`, for which the Inhibition in the test with Plasmodium falciparum [1] stood at 98%; with Plasmodium falciparum [2], 100%; with HepG2, 31%.
Regarding `CCOC(=O)C1=C(C)N=c2sc(=Cc3cc(Cl)ccc3O)c(=O)n2C1c1ccc2c(c1)OCO2` (centres undefined), the results for the Inhibition with Plasmodium falciparum [1], in the test on Plasmodium falciparum [2] and in the test with HepG2 were 96%, 91% and 0%, respectively.
On to `COc1ccc(-n2cc(C(=O)c3cc(Br)ccc3O)cc(C#N)c2=O)cc1Cl`, for which the Inhibition was found to be 99% in the test with Plasmodium falciparum [1], 23% with Plasmodium falciparum [2] and 29% in the test with HepG2.
In the case of `Br.CC1(C)NC(N)=NC(=N)N1OCCCNC(=O)c1ccc([N+](=O)[O-])cc1`, the Inhibition with Plasmodium falciparum [1] was found to be 92%; in the test with Plasmodium falciparum [2] it was 97%; in the test on HepG2, 57%.
In the same order, the values of `CCN(CC)CCN(CCN(CC)CC)c1ccc2c(c1)Sc1c(Cl)ccc(Cl)c1S2.Cl` are 98%, 94% and 31%.
As for `COc1ccc2nc(C)cc(N/N=C/C=C/c3ccccc3)c2c1`, the values for the Inhibition in the test with Plasmodium falciparum [1], in the test with Plasmodium falciparum [2] and with HepG2 were 100%, 100% and 27%, respectively.
In the case of `O=C(C1CCN(C(c2ccccc2)c2ccc(Cl)c(Cl)c2)CC1)N1CC=CC1` (centres undefined), the Inhibition with Plasmodium falciparum [1] was 89%; with Plasmodium falciparum [2], 84%; in the test with HepG2, 1%.
`Br.COc1ccc(CC(C)CON2C(N)=NC(N)=NC2(C)C)cc1` (centres undefined): the results for the Inhibition in the test on Plasmodium falciparum [1], in the test with Plasmodium falciparum [2] and in the test on HepG2 were 94%, 96% and 59%, respectively.
Regarding `Cl.O=c1cc(NCCCNCc2cc3c(Cl)cccc3s2)[nH]c2ccccc12`, the figures for the Inhibition in the test on Plasmodium falciparum [1], with Plasmodium falciparum [2] and with HepG2 were 100%, 57% and 6%, respectively.
